# Laboratory results taken from PubChem BioAssay (NCATS).
# Records with an inconclusive call do not appear. Values without a mark were called inactive. Some of the results follow. Entries that show only a call come without a potency. Active and inactive are the calls of the source. Calls come from the whole dose curve; as a rule, active = well fitted curve in the direction sought with a large enough effect; inconclusive = small, poorly fitted or top-dose-only effect, or another doubt; inactive = no such curve, though single readings can be large; an effect the other way counts as inactive or inconclusive.
# Legend:
# [1] = biological target: Rap guanine nucleotide exchange factor 3 (Homo sapiens) (UniProt O95398); test: Confirmatory qHTS for antagonist of cAMP-regulated guanine nucleotide exchange factor 3 (EPAC1) (AID 1645880); conditions: EPAC1 Rap1B-BODIPY-GDP exchange, fluorescence; activity, negative = inhibition: at 115 µM (top of the series); note: nearly all actives have a fitted effect of over 55% in size; note: potency is the fitted concentration of half-maximal effect
# Chain of Rap guanine nucleotide exchange factor 3 (Homo sapiens) (O95398 whole entry, looked up): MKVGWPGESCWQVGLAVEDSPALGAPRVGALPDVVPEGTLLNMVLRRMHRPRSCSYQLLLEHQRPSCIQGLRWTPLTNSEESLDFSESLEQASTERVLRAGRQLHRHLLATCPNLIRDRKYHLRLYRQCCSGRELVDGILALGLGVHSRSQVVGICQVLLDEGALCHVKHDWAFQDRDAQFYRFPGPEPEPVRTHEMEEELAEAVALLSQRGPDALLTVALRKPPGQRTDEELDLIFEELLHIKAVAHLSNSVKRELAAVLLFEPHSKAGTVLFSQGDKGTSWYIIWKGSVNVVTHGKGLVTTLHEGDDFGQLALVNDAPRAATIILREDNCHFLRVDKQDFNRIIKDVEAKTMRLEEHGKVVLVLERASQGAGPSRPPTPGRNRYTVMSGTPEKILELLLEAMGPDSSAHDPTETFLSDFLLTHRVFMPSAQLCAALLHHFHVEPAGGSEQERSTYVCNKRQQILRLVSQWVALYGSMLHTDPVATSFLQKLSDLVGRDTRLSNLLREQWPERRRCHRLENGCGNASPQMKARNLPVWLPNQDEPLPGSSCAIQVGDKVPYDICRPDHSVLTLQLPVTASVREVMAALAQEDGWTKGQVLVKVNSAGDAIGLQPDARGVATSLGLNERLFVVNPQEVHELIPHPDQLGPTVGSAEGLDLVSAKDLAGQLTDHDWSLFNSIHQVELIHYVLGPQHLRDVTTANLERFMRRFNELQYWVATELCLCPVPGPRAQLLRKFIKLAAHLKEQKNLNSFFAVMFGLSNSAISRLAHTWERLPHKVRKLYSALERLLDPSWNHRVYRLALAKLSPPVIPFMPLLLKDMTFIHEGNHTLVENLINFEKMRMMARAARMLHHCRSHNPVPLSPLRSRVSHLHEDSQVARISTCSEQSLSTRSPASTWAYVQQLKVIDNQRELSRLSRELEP
# Outline: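 Nucleotide exchange uses 100 nM EPAC1, 250 nM RAP1B-BODIPY-GDP and 50 uM GDP, with compounds in a concentration-titration series. After 5 min at room temperature, fluorescence (480 nm ex/540 nm em) is read every 5 min for 30 min. Data are normalized to control ATA and DMSO.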
# [2] = biological target: Rap guanine nucleotide exchange factor 3 (Homo sapiens) (UniProt O95398); test: Confirmatory qHTS for agonist of cAMP-regulated guanine nucleotide exchange factor 3 (EPAC1) (AID 1645881);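 note: EPAC1 catalysed release of BODIPY-GDP from Rap1B seen as fluorescence loss; nearly all actives have a fitted effect of over 75% in size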
# [3] = biological target: Rap guanine nucleotide exchange factor 4 (Homo sapiens) (UniProt Q8WZA2); test: Confirmatory qHTS for agonist of cAMP-regulated guanine nucleotide exchange factor 4 (EPAC2) (AID 1645884);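 note: nucleotide exchange releases bodipy-GDP from Rap1 and this lowers its fluorescence; nearly all actives have a fitted effect of over 65% in size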
# Chain of Rap guanine nucleotide exchange factor 4 (Homo sapiens) (Q8WZA2 whole entry, looked up): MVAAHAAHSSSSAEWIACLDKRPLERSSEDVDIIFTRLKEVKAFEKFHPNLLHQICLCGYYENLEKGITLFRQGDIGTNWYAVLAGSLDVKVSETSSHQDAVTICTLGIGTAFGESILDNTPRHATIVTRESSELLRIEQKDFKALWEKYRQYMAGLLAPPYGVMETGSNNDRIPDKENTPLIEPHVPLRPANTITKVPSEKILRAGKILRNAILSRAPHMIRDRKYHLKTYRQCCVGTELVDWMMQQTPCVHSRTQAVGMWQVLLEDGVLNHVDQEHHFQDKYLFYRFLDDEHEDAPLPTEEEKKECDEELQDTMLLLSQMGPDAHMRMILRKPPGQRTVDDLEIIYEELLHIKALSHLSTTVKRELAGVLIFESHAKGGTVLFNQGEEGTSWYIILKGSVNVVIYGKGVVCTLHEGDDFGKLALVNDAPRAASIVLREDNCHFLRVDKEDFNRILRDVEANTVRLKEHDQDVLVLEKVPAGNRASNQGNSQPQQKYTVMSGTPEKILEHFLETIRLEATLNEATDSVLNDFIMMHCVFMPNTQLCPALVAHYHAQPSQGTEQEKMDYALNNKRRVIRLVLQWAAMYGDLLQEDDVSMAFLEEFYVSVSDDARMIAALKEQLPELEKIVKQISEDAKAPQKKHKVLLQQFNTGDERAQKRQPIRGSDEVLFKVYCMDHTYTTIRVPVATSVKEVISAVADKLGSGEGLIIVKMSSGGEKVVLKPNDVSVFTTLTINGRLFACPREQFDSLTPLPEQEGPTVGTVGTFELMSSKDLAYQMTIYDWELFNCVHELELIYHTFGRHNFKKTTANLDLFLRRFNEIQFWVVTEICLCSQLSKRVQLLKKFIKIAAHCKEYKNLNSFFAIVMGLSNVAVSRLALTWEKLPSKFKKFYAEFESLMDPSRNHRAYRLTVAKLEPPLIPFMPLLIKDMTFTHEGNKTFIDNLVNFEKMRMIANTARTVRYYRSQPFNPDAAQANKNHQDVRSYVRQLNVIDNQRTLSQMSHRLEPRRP
# [4] = biological target: Rap guanine nucleotide exchange factor 3 (Homo sapiens) (UniProt O95398); test: Counterscreen qHTS for agonist of cAMP-regulated guanine nucleotide exchange factor 3 (EPAC1) (AID 1645889); note: nearly all actives have a fitted effect of over 40% in size; note: potency is the fitted concentration of half-maximal effect
# Outline: (§1)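 Rap1B-BODIPY-GDP 250 nM + GDP 50 uM; cpds 7-pt, final 9.74 nM–152 uM (activator mode) or from 7.32 nM upwards (inhibitor mode); RT; FI 480/540 nm at 5 and 30 min, then ± cAMP, reread.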
# [5] = biological target: Phosphoglycerate kinase, glycosomal (Trypanosoma brucei brucei) (UniProt P07378); test: qHTS for inhibitors of Phosphogylcerate Kinase: Hit Validation Screen (AID 686980); conditions: TbPGK coupled GAPDH assay, Kinase-Glo luminescence; note: potency is the fitted concentration of half-maximal effect; nearly all actives have a fitted effect of over 65% in size
# Outline: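 Luminescent ATP detection (Kinase-Glo Plus) follows a 60-minute room-temperature incubation, with wells lacking PGK as controls. Buffer: 100 mM TEA (pH 7.6), 5 mM MgCl2, 0.01% Tween-20. Coupling enzyme GAPDH (100 nM final) supplies unstable 1,3-BPG in-well.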
# [6] = biological target: DNA polymerase iota (Homo sapiens) (UniProt Q9UNA4); test: qHTS for Inhibitors of Polymerase Iota: Confirmatory Assay for Cherry-picked Compounds (AID 720496); conditions: Pol iota primer extension, TAMRA/BHQ fluorescence; note: potency is the fitted concentration of half-maximal effect
# Chain of DNA polymerase iota (Homo sapiens) (Q9UNA4 whole entry, looked up): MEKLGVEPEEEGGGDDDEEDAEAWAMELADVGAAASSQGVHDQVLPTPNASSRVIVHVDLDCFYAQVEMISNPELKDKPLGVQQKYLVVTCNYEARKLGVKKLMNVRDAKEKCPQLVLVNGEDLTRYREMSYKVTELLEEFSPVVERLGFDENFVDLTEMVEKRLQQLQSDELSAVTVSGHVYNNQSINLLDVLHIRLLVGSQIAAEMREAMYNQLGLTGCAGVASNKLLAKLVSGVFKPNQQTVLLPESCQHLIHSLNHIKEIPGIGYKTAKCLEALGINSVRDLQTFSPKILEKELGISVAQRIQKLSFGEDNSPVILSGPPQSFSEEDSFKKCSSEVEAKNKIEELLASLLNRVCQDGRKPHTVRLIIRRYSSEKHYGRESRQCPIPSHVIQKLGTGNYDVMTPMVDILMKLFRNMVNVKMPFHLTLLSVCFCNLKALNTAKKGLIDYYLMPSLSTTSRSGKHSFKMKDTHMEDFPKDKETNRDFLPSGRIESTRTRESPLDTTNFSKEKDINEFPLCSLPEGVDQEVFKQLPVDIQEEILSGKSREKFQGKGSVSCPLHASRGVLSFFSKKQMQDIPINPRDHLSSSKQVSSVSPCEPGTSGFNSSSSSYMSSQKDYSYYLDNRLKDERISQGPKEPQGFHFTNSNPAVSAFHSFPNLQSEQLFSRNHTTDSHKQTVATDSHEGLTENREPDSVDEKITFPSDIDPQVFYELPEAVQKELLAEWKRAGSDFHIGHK
# Outline: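 Step 1: 10 nM Pol iota with compound, 15 min, room temperature. Step 2: 50 nM final quenched DNA substrate added. Step 3: fluorescence (ex 525, em 598 nm) read at 0 and after 10 min.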
# [7] = biological target: Bifunctional 3'-5' exonuclease/ATP-dependent helicase WRN (Homo sapiens) (UniProt Q14191); test: qHTS for Inhibitors of WRN Helicase: Confirmatory Assay for Cherry-picked Compounds. (AID 720497); conditions: WRN helicase DNA unwinding, fluorescence kinetic; note: potency is the fitted concentration of half-maximal effect; nearly all actives have a fitted effect of over 65% in size
# Chain of Bifunctional 3'-5' exonuclease/ATP-dependent helicase WRN (Homo sapiens) (Q14191 whole entry, looked up): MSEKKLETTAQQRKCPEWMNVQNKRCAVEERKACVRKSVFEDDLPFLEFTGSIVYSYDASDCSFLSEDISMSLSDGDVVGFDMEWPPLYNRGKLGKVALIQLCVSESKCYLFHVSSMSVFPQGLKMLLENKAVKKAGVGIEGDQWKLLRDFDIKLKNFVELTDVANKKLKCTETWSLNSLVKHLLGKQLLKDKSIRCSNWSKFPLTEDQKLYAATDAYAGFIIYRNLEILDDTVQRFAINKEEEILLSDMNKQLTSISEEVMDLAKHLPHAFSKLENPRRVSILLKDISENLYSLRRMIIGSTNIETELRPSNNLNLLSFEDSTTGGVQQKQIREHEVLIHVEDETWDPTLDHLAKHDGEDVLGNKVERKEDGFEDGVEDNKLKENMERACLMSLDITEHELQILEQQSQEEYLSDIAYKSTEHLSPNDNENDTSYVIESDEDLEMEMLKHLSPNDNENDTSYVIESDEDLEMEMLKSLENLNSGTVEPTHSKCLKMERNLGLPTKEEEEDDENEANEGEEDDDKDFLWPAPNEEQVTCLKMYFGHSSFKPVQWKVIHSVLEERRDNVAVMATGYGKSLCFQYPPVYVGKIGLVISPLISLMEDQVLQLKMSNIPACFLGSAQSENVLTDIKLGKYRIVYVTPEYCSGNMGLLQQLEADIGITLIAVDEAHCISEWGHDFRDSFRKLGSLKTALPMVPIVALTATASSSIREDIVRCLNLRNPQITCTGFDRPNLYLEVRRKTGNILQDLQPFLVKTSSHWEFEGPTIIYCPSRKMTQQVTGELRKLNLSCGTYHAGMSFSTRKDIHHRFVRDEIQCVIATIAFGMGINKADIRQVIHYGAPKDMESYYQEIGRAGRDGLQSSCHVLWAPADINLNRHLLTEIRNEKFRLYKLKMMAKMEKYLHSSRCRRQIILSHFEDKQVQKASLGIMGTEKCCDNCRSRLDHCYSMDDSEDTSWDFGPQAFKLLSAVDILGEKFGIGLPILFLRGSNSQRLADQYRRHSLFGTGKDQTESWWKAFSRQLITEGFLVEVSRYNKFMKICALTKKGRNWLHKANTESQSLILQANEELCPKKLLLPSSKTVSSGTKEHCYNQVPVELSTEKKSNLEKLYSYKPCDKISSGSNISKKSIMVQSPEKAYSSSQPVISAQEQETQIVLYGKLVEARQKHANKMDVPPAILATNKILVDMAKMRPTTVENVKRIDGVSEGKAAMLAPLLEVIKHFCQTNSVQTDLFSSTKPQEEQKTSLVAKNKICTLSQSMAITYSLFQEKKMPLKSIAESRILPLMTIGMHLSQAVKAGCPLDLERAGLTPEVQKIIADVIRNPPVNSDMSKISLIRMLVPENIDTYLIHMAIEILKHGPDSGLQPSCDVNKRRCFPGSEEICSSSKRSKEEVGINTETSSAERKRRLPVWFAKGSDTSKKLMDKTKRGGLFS
# Outline: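 Compound and 20 nM WRN incubated 15 min, RT. Forked duplex (100 nM) plus ATP (2 mM) added. Fluorescence monitored kinetically and normalized to controls.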
# [8] = biological target: DNA polymerase kappa (Homo sapiens) (UniProt Q9UBT6); test: qHTS for Inhibitors of Polymerase Kappa: Confirmatory Assay for Cherry-picked Compounds (AID 720501); conditions: purified Pol-kappa, fluorescent strand-displacement substrate; note: potency is the fitted concentration of half-maximal effect
# Chain of DNA polymerase kappa (Homo sapiens) (Q9UBT6 whole entry, looked up): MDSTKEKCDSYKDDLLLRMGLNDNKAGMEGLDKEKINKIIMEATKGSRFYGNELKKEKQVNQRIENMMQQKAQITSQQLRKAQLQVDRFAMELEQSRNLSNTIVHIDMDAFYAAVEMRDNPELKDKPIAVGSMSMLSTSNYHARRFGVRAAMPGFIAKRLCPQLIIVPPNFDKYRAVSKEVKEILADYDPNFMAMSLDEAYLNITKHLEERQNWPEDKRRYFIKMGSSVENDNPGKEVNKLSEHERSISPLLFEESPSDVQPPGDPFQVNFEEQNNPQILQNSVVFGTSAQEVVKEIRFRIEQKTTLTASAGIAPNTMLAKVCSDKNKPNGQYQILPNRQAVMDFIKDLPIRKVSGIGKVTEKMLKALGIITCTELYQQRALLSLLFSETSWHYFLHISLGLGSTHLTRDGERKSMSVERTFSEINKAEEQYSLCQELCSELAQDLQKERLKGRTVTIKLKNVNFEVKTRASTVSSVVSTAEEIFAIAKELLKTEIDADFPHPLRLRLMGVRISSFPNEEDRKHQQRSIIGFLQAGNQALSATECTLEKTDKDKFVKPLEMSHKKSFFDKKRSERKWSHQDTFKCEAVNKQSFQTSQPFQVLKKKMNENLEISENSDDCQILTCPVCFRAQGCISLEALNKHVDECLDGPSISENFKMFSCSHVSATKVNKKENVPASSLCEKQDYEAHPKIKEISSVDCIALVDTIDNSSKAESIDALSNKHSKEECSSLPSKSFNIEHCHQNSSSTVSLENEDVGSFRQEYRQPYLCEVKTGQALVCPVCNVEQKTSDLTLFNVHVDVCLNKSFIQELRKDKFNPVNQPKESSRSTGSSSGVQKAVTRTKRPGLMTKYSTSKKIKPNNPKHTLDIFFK
# Outline: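 Strand-displacement fluorescence read-out: TAMRA reporter released from a BHQ-2-quenched template, measured at 525/598 nm over a 10 min kinetic window. Substrate was 50 nM final; enzyme was 10 nM Pol-kappa, preincubated 15 min at room temperature with compound.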
# [9] = biological target: RecQ-like DNA helicase BLM (Homo sapiens) (UniProt P54132); test: qHTS for Inhibitors of WRN Helicase: BLM Helicase Counterscreen for WRN Inhibitors (AID 720503); conditions: Recombinant BLM helicase DNA unwinding, red fluorescence; note: potency is the fitted concentration of half-maximal effect; nearly all actives have a fitted effect of over 60% in size
# Outline: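 Reactions were started with 100 nM DNA substrate and 2 mM ATP (final) after compound and 1 nM BLM stood 15 min at room temperature in Tris-HCl pH 8.0 buffer with NaCl, MgCl2, DTT and Tween-20. Two red-fluorescence reads 15 min apart were normalized against DMSO and no-enzyme wells.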
# [10] = biological target: Rap guanine nucleotide exchange factor 3 (Homo sapiens) (UniProt O95398); test: Counterscreen qHTS for antagonist of cAMP-regulated guanine nucleotide exchange factor 3 (EPAC1) (AID 1645888);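 note: fluorescence loss as bound BODIPY-GDP is released from Rap1B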
# Outline: as §1
structure (smiles),measurement,setting,value
COc1ccc(OC)c(/C=C/c2ccnc3ccccc23)c1,Potency,[1],inactive
same,Potency,[2],inactive
same,activation,[3],"0% [at 17.1 µM, percent relative to cAMP agonist control]"
same,activation,[4],14.1% [at 30.8 µM]
CN(C)c1ccc2nc3c(=O)[nH]c(=O)nc-3n(CC(O)C(O)C(O)CO)c2c1 (stereo unspecified),Potency,[1],inactive
same,Potency,[2],inactive
same,activation,[3],"-84.9% [at 17.1 µM, percent relative to cAMP agonist control]"
same,Potency,[4],11.2 µM (active)
Cc1ccc(C(=O)C=Cc2ccc3c(c2)OCO3)c(C)c1,Potency,[1],inactive
same,Potency,[2],inactive
same,activation,[3],"-0.688% [at 17.1 µM, percent relative to cAMP agonist control]"
same,activation,[4],12.3% [at 30.8 µM]
CC(=O)NC(c1ccc(Cl)cc1)c1ccc2cccnc2c1O (stereo unspecified),Potency,[1],inactive
same,Potency,[2],inactive
same,activation,[3],"-1.77% [at 17.1 µM, percent relative to cAMP agonist control]"
same,activation,[4],6.93% [at 30.8 µM]
O=c1ccc2c(-c3ccccc3S(=O)(=O)O)c3ccc(O)c(O)c3oc-2c1O,Potency,[5],0.366 µM (active)
same,Potency,[6],0.597 µM (active)
same,Potency,[7],0.541 µM (active)
same,Potency,[8],1.06 µM (active)
same,Potency,[9],0.136 µM (active)
same,Potency,[1],7.94 µM (active)
same,Potency,[2],inactive
same,activation,[3],"-12% [at 17.1 µM, percent relative to cAMP agonist control]"
same,"activity change, negative = inhibition",[10],-28.7% [at 30.8 µM]
same,activation,[4],-15.5% [at 30.8 µM]
COC(=O)c1cc(C(=O)OC)n(Cc2ccc(F)cc2)c1C,Potency,[1],inactive
same,Potency,[2],inactive
same,Potency,[3],inactive
same,Potency,[4],inactive
COc1cc(Br)cc(C(=O)N2CCc3ccccc32)c1OC,Potency,[1],inactive
same,Potency,[2],inactive
same,Potency,[3],inactive
same,Potency,[4],inactive
Cc1cccc(NC(=O)Cn2c(O)c(N=NC(=O)c3ccccc3O)c3ccccc32)c1,Potency,[1],75.7 µM (active)
same,Potency,[2],inactive
same,Potency,[3],inactive
same,Potency,[4],inactive
CCOC(=O)c1c(NC(=O)CSc2nnc(C)c(=O)[nH]2)sc(C)c1-c1ccc(C)cc1,Potency,[1],75.7 µM (active)
same,Potency,[2],inactive
same,Potency,[3],inactive
same,Potency,[4],inactive
NS(=O)(=O)c1cccc(Nc2nc3ccccc3nc2NS(=O)(=O)c2ccc(Cl)cc2)c1,Potency,[1],75.7 µM (active)
same,Potency,[2],inactive
same,Potency,[3],inactive
same,Potency,[4],inactive
CC(=O)Nc1scc(-c2ccccc2)[n+]1-c1ccc(C)cc1,Potency,[1],inactive
same,Potency,[2],inactive
same,activation,[3],"11.2% [at 17.1 µM, percent relative to cAMP agonist control]"
same,activation,[4],4.92% [at 30.8 µM]
COc1ccc(/C=C2/C(=O)N(CC3CCCO3)C(=S)N2C)c(OC)c1 (stereo unspecified),Potency,[1],84.9 µM (active)
same,Potency,[2],inactive
same,Potency,[3],inactive
same,Potency,[4],inactive
COC(=O)/N=C(/Cc1ccc(OC)cc1)c1ccc(OC)cc1,Potency,[1],inactive
same,Potency,[2],inactive
same,Potency,[3],inactive
same,Potency,[4],inactive
O=C(CN1C(=O)N/C(=C\c2ccccc2OCc2ccc(C(=O)O)cc2)C1=O)Nc1ccc(F)cc1,Potency,[1],42.6 µM (active)
same,Potency,[2],inactive
same,Potency,[3],inactive
same,Potency,[4],inactive
COc1ccc(C2CC2/C(=N/O)c2ccccn2)cc1 (stereo unspecified),Potency,[1],inactive
same,Potency,[2],inactive
same,Potency,[3],inactive
same,Potency,[4],inactive
